Results: PubChem BioAssay (NCATS)
“And” between values parts separate entries of the source, which are not always exact repeats. Equal values may be shown once. Results filed as inconclusive are left out. The source holds several records for some structures; these can differ, active in one and inactive in another. The source made the active and inactive calls. Unless noted, calls come from the whole dose curve; as a rule, active = well fitted curve in the direction sought with a large enough effect; inconclusive = small, poorly fitted or top-dose-only effect, or another doubt; inactive = no such curve, though single readings can be large; an effect the other way counts as inactive or inconclusive.

Columns and labels:
[1] = High-throughput drug toxicity screening in the BPDCN cell line Gen2.2 (AID 1224824; call rule not given here;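 note: cells exposed to compounds for 48 h before reading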); conditions: Gen2.2 BPDCN cells; at 45.8 µM (top of the series) unless noted
Procedure, shortened: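 Gen2.2 cells, 500 per well in phenol red-free RPMI with 10% FBS, exposed to compounds 48 h at 37 C, 5% CO2; viability by CellTiter-Glo luminescence. Percent activity scaled to DMSO (100%) and 9.2 uM bortezomib final (0%).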

[2] = High-throughput drug toxicity screening in the BPDCN cell line Cal-1 (AID 1224825; call rule not given here); conditions: Cal-1 BPDCN cell viability, qHTS; at 45.8 µM (top of the series) unless noted
Procedure, shortened: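 Viability of the BPDCN line Cal-1 is measured as ATP-based luminescence (CellTiter-Glo) following 48 h incubation with compounds. Percent activity uses DMSO-treated wells as 100% and 9.2 uM bortezomib as 0%.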

[3] = qHTS assay for measurement of the activity of small molecule inhibitors on Zika virus induced Caspase-3 activity in human iPSC derived neural progenitor cells (hNPCs) (AID 1224857); note: % of control where 0% means no effect; nearly all actives have a fitted effect of over 65% in size
Procedure, shortened: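 hNPCs seeded 350 cells/well, cultured 16–20 h; compounds added 1 h before ZIKV (2 FFU/cell), 37 C 6 h. Caspase-Glo 3/7 luminescence after 30 min RT; % inhibition from induction scaled to uninfected (0%) and infected (100%) wells.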

[4] = qHTS assay for measurement of the activity of small molecule inhibitors on Zika virus induced Caspase-3 activity in human astrocytoma cells (AID 1224859);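 note: plate controls were ZIKV-infected untreated cells for no effect and uninfected cells for full effect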
Procedure, shortened: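 Luminescence read-out (Caspase-Glo 3/7, 30 min RT) of caspase activity in SNB-19 cells infected 6 h with ZIKV, 2 FFU/cell, after 1 h compound pretreatment; % inhibition from induction normalised to uninfected (0%) and infected (100%) wells.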

[5] = qHTS Screen of the MIPE 4.0 Collection Against Ewings Sarcoma (TC32) (AID 1259256); note: nearly all actives have a fitted effect of over 45% in size; note: potency is the fitted concentration of half-maximal effect
Procedure, shortened: (§1)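 Compound titrations go onto adherent log-phase cells 4 h after seeding, incubate 48 h at 37C, then CellTiter-Glo luminescence reports viability relative to DMSO and cell-free controls.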

[6] = qHTS Screen of the MIPE 4.0 Collection Against Ewings Sarcoma (TC71) (AID 1259253); note: nearly all actives have a fitted effect of over 40% in size; note: potency is the fitted concentration of half-maximal effect
Procedure, shortened: as §1

[7] = qHTS Screen of the MIPE 4.0 Collection Against Ewings Sarcoma (EW8) (AID 1259255); note: nearly all actives have a fitted effect of over 35% in size; note: potency is the fitted concentration of half-maximal effect;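 for viability: 100% = DMSO-treated cells and 0% = medium-only wells without cells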
Procedure, shortened: as §1

[8] = qHTS assay to identify small molecule inhibitors of chordoma cells - UCH-1 (AID 1259355); note: % is set by controls: 0 for no effect and ±100 for the full control effect; nearly all actives have a fitted effect of over 55% in size
Procedure, shortened: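 A 48hr growth-inhibition format: each drug tested at 15 concentrations together with added auranofin, camptothecin, doxorubicin, rubitecan and topotecan, with cell viability quantified as CellTiter-Glo luminescence.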

[9] = qHTS Screen of the MIPE 4.0 Collection Against Ewings Sarcoma (RDES) (AID 1259252); note: nearly all actives have a fitted effect of over 35% in size; note: potency is the fitted concentration of half-maximal effect
Procedure, shortened: as §1

SMILES | cell viability, % of control (lower = more cytotoxic) [1] | viability (% of control) [2] | Potency [3] | Potency [4] | Potency [5] | Potency [6] | Potency [7] | Potency [8] | Potency [9]
Cn1cc(-c2ccc3nnc(C(F)(F)c4ccc5ncccc5c4)n3n2)cn1 | 55.7% | 64.2% | inactive | inactive | 0.833 µM (active) | – | – | – | –
COCCNCCCn1c(C(=O)CF)c(-c2ccc(C)cc2)c2c(N)ncnc21 | 77.9% | 85.7% | inactive | inactive | – | 16.6 µM (active) | inactive | – | –
CCOc1cc(C=C2C(=O)N(c3ccccc3)N=C2C)cc(Cl)c1OCC(=O)OC | 14.1% | 61.6% | inactive | inactive | 5.9 µM (active) | inactive | – | – | –
CCOC(=O)N[C@@H]1CC[C@@H]2[C@@H](C1)C[C@H]1C(=O)O[C@H](C)[C@H]1[C@@H]2C=Cc1ccc(-c2cccc(F)c2)cn1 | 14.3% | 20% | inactive | inactive | 18.7 µM (active) | 20.9 µM (active) | – | – | –
NCCc1ccc(O)c(O)c1 | 14.2% | 25% | inactive | inactive | 1.66 µM (active) | 16.6 µM (active) | 16.6 µM (active) | inactive | –
COc1ccc([C@@H]2CC(=O)c3c(O)cc(O[C@@H]4O[C@H](CO[C@@H]5O[C@@H](C)[C@H](O)[C@@H](O)[C@@H]5O)[C@@H](O)[C@H](O)[C@@H]4O)cc3O2)cc1O | 52.6% and 176% | 54.1% and 116% | inactive | inactive | inactive and 23.5 µM (active) | – | inactive | – | –
CCOC(=O)C1=C[C@]2(CC)CCCN3CCc4c(n1c1ccccc41)[C@@H]32 | 13.3% | 2.19% | inactive | inactive | – | 20.9 µM (active) | 18.7 µM (active) | inactive | –
CCC(C)N(C)C(=O)c1cc2ccccc2c(-c2ccccc2Cl)n1 (configuration not stated) | 95% | 94.3% | inactive | inactive | – | 23.5 µM (active) | inactive | – | –
NC(=O)C1CCCc2c1[nH]c1ccc(Cl)cc21 (configuration not stated) | 67% | 67.2% | inactive | inactive | – | – | inactive | – | –
CN(C)c1ccc(Nc2nc(N)n(C(=O)c3c(F)cccc3F)n2)cc1 | 73.4% | 14.1% | – | inactive | – | – | 0.132 µM (active) | – | 5.9 µM (active)
COc1cccc2cc(-c3nc(C4CCC(C(=O)O)CC4)n4ncnc(N)c34)[nH]c12 (configuration not stated) | 5.49% | 21% | inactive | inactive | – | 0.662 µM (active) | 0.526 µM (active) | – | –
CCN(CC)CCCC(C)Nc1ccnc2cc(Cl)ccc12 (configuration not stated) | 103% | 21.4% | inactive | inactive | inactive | inactive | inactive | – | –
Cc1cc2c(F)c(Oc3ncnn4cc(OC[C@@H](C)O)c(C)c34)ccc2[nH]1 | 249% | 71.2% | inactive | inactive | 20.9 µM (active) | 13.2 µM (active) | 20.9 µM (active) | – | –
CCCc1nc2c(C)cc(-c3nc4ccccc4n3C)cc2n1Cc1ccc(-c2ccccc2C(=O)O)cc1 | 126% | 103% | inactive | inactive | – | – | – | inactive | –
CCOC(=O)N1CCC(=C2c3ccc(Cl)cc3CCc3cccnc32)CC1 | 186% | 87.3% | inactive | inactive | 23.5 µM (active) | 26.4 µM (active) | 26.4 µM (active) | – | –
CNCc1ccc(-c2[nH]c3cc(F)cc4c3c2CCNC4=O)cc1 | 80.5% | 15.1% | inactive | inactive | 16.6 µM (active) | – | – | – | –

SMILES | cell viability, % of control (lower = more cytotoxic) [1] | viability (% of control) [2] | Potency [3] | Potency [4] | Potency [5] | Potency [6] | Potency [7] | Potency [8] | Potency [9]
Cc1cccc(-c2nn(C(=S)Nc3ccccc3)cc2-c2ccnc3ccccc23)n1 | 560% | 91.8% | inactive | inactive | inactive | – | inactive | – | –
COc1ccc(-c2ccc3c(N4CCOCC4)nc(N4C[C@@H](C)O[C@@H](C)C4)nc3n2)cc1CO | 19.2% | 12.6% | inactive | inactive | 0.59 µM (active) | 0.833 µM (active) | 0.662 µM (active) | – | –
Cc1ccc(NC(=O)c2cccc(C(C)(C)C#N)c2)cc1Nc1ccc2ncn(C)c(=O)c2c1 | 8.79% | 14% | inactive | inactive | – | – | 14.8 µM (active) | – | –
COc1ccccc1-c1cccc(-c2c(O)c3cc(C#N)c(Cl)cc3[nH]c2=O)c1 | 52.6% [at 92.2 µM] | 99.8% [at 92.2 µM] | inactive | inactive | inactive | – | 30.3 µM (active) | – | –
NC(=O)c1cnccn1 | 146% | 118% | inactive | inactive | – | inactive | inactive | – | –
Clc1cccc(Cl)c1NC1=NCCN1 | 144% | 113% | inactive | inactive | – | inactive | inactive | inactive | –
Nc1nc2[nH]cc(CCc3ccc(C(=O)N[C@@H](CCC(=O)O)C(=O)O)cc3)c2c(=O)[nH]1 | 115% | 37.4% | inactive | inactive | 0.662 µM (active) | 0.264 µM (active) | – | inactive | –
COc1ccc(COc2cc3oc(=O)c4cc(C(C)O)ccc4c3cc2OC)cc1 (configuration not stated) | 14.7% | 33.4% | inactive | inactive | – | 23.5 µM (active) | 20.9 µM (active) | – | –
Cc1ccccc1C(OCCN(C)C)c1ccccc1 (configuration not stated) | 149% | 93% | inactive | inactive | – | inactive | inactive | inactive | –
CCn1c(-c2nonc2N)nc2c(C#CC(C)(C)O)ncc(OC[C@H]3CCCNC3)c21 | 64.9% | 8.62% | inactive | inactive | 18.7 µM (active) | 18.7 µM (active) | 23.5 µM (active) | – | –
CC(C)(C)NCC(O)c1ccc(O)c(CO)c1 (configuration not stated) | 76% | 113% | inactive | inactive | – | inactive | inactive | – | –
Cc1cnc(NC(=O)C2=C(O)c3ccccc3S(=O)(=O)N2C)s1 | 60.9% | 96.3% | inactive | inactive | – | inactive | inactive | – | –
CC[C@@H](C)[C@H](NC(=O)[C@H](CC1CCCCC1)NC(=O)c1ccno1)C(=O)N1CCC2(CCc3ccccc32)CC1 | 168% | 111% | – | inactive | – | – | inactive | – | inactive
O=NN(CCCl)C(=O)NCCCl | 114% | 103% | inactive | inactive | inactive | inactive | inactive | – | –
COc1ccc(-c2ccc3c(N4CCOC[C@H]4C)nc(N4CCOC[C@H]4C)nc3n2)cc1CO | 11.3% | 22% | inactive | inactive | 0.0264 µM (active) | 0.0332 µM (active) | 0.0264 µM (active) | – | –
